# Measured values taken from PubChem BioAssay (Tox21).
# Values joined by “and” are separate entries in the source; they are usually repeats but may differ in a detail not shown here. Equal entries are not always repeated. Results filed as inconclusive are left out. Entries that show only a call come without a potency. A structure can be active in one record and inactive in another. Active and inactive are the calls of the source. Unless noted, calls come from the whole dose curve; as a rule, active = well fitted curve in the direction sought with a large enough effect in the repeat runs; inconclusive = weak or mixed curves; inactive = no such curve, though single readings can be large; an effect the other way counts as inactive or inconclusive.
# Key:
# [1] = qHTS assay to identify small molecule antagonists of the sonic hedgehog signaling (Shh) pathway (AID 1259369; calls by dose curve; note: nearly all actives have a fitted effect of over 45% in size; note: potency is the fitted concentration of half-maximal effect)
# Summary of the method: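 Antagonist mode: compound added to 3T3 Gli1-Luc cells followed by conditioned-medium stimulation, 24 h at 37 C, 5% CO2. Inhibition taken as loss of Gli1-driven luciferase luminescence.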
# [2] = target: Estrogen receptor beta (Homo sapiens) (UniProt Q92731); test: qHTS assay to identify small molecule agonists of the estrogen receptor beta (ER-beta) signaling pathway (AID 1259377; active = well fitted activation curve with a large enough effect in the signal ratio in the repeat runs, not every such curve was filed as active; the % refers to the signal ratio; note: potency is the fitted concentration of half-maximal effect)
# Estrogen receptor beta (Homo sapiens), sequence (Q92731 whole entry, looked up): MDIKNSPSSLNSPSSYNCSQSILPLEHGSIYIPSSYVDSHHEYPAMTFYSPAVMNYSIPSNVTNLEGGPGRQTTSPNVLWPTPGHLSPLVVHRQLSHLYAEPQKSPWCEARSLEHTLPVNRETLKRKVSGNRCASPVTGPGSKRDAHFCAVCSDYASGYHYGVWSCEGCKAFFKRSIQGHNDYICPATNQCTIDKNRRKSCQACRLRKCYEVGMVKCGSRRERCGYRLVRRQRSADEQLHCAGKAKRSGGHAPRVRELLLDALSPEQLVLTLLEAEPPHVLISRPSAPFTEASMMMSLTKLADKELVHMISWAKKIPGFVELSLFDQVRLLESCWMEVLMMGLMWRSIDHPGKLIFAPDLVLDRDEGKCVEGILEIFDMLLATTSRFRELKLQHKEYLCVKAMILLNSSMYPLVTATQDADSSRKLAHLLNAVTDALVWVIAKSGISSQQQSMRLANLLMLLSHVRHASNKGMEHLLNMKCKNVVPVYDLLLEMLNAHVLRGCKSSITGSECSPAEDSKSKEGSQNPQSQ
# Summary of the method: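 Read-out: beta-lactamase FRET fluorescence. Cell line: ER-beta-UAS-bla HEK293T in 2% charcoal-stripped FBS. Exposure: 16 hr at 37C. Substrate step: 2 h at room temperature.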
# [3] = target: Estrogen receptor beta (Homo sapiens) (UniProt Q92731); test: qHTS assay to identify small molecule antagonists of the estrogen receptor beta (ER-beta) signaling pathway (AID 1259378; active = well fitted inhibition curve with a large enough effect in the signal ratio in the repeat runs, not every such curve was filed as active; the % refers to the signal ratio; note: potency is the fitted concentration of half-maximal effect)
# Summary of the method: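 ER-beta-UAS-bla HEK293T (GripTite) cells in 2% charcoal-stripped FBS medium were preincubated 6 hr at 37C, dosed with compound, then stimulated with 1 nM E2 (final) for 16 hr; beta-lactamase reporter read by B/G FRET fluorescence after 2 hr substrate loading.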
# [4] = qHTS assay to identify small molecule agonists of the androgen receptor (AR) signaling pathway in the presence of an antagonist - cell viability counter screen (AID 1259379);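 note: MDA-kb2 human breast cancer cells carrying an MMTV luciferase reporter; series mostly up to about 92 µM; nearly all actives have a fitted effect of over 25% in size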
# Summary of the method: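 Cytotoxicity counter-screen run in the same wells as the nilutamide-challenged (3.0 µM final) AR agonist assay in MDA-kb2 cells. Compounds tested at 15 concentrations for 16 h, 37 °C without CO2; CellTiter-Fluor fluorescence read.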
# [5] = qHTS assay to identify small molecule agonists of the estrogen receptor beta (ER-beta) signaling pathway - cell viability counter screen (AID 1259380); note: nearly all actives have a fitted effect of over 30% in size; note: potency is the fitted concentration of half-maximal effect
# Summary of the method: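 Cell viability counter screen: CellTiter-Glo luminescence (30 min, room temperature) measured in the same wells as the beta-lactamase readout, after 16 hr compound exposure at 37C of ER-beta-bla HEK293T cells in 2% charcoal-stripped FBS medium.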
# [6] = qHTS assay to identify small molecule antagonists of the estrogen receptor beta (ER-beta) signaling pathway - cell viability counter screen (AID 1259382); note: nearly all actives have a fitted effect of over 55% in size; note: potency is the fitted concentration of half-maximal effect
# Summary of the method: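 Cytotoxicity was measured in the same wells by CellTiter-Glo luminescence after 30 min at room temperature. Cells were ER-beta-bla HEK293T in charcoal-stripped serum, given compound together with 1 nM E2 and incubated 16 h at 37C.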
# [7] = target: Estrogen receptor (Homo sapiens) (UniProt P03372); test: qHTS assay to identify small molecule agonists of the estrogen receptor alpha (ER-alpha) signaling pathway in the presence of an antagonist (AID 1259383; calls by dose curve; note: top concentration of the series differs between compounds; nearly all actives have a fitted effect of over 15% in size)
# Estrogen receptor (Homo sapiens), sequence (P03372 whole entry, looked up): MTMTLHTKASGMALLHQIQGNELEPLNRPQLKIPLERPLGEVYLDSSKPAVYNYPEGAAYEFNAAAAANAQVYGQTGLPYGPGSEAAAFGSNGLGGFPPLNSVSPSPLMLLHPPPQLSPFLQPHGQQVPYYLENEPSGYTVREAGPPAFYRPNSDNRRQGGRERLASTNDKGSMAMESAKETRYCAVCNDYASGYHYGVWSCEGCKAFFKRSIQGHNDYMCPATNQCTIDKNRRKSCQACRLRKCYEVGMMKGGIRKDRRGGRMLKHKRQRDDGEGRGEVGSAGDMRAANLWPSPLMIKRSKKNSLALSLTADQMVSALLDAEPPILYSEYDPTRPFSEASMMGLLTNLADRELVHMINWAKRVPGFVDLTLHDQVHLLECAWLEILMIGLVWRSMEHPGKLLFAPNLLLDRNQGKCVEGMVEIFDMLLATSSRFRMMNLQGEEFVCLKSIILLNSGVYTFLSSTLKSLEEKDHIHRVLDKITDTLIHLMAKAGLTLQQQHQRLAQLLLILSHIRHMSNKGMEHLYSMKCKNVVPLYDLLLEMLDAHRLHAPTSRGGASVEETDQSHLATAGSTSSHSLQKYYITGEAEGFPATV
# Summary of the method: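 Agonist-mode confirmation run in the presence of 10.0nM (final) ICI-182,780 antagonist. The reporter was ERE-driven luciferase in VM7Luc4E2 cells, grown in charcoal-stripped serum. Cells were exposed to 15-concentration compound series for 22hr, then ONE-Glo luminescence was read.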
# [8] = qHTS assay to identify small molecule agonists or antagonists of the thyroid stimulating hormone receptor (TSHR) signaling pathway - wild type cell line counter screen (AID 1259384; calls by dose curve)
# Summary of the method: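 Wild-type HEK293 cells were plated 18 h at 37 C/5% CO2, pin-dosed with compound plus Ro20-1724 medium, held 30 min at room temperature, then given cAMP-d2 and anti-cAMP-cryptate; fluorescence was read after 1 h. Fifteen concentrations, triplicate.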
# [9] = target: Thyrotropin receptor (Homo sapiens) (UniProt P16473); test: qHTS assay to identify small molecule antagonists of the thyroid stimulating hormone receptor (TSHR) signaling pathway (AID 1259385; calls by dose curve; note: nearly all actives have a fitted effect of over 20% in size; note: potency is the fitted concentration of half-maximal effect)
# Thyrotropin receptor (Homo sapiens), sequence (P16473 whole entry, looked up): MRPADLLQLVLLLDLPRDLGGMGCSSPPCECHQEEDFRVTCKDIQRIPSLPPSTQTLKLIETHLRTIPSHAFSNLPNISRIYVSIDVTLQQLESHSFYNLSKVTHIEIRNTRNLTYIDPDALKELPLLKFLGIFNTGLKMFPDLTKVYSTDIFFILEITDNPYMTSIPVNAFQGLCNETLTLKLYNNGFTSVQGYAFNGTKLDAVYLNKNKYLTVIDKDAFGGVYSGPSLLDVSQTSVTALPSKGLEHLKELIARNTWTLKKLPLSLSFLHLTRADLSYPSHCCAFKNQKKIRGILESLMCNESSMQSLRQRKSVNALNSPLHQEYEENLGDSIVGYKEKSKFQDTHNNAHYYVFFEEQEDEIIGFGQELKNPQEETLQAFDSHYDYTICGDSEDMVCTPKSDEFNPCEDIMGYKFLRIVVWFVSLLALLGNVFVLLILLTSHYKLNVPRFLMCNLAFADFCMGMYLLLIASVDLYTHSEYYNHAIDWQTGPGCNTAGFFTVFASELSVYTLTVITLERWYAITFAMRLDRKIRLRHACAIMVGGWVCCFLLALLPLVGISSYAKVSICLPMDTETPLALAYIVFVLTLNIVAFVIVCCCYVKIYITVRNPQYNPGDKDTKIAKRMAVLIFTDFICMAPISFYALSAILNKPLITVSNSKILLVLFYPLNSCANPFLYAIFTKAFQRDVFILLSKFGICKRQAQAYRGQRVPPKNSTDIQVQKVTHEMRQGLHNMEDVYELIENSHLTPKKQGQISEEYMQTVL
# Summary of the method: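 TSHR-HEK293 cells were plated and held 18 h at 37C/5% CO2, then given compound plus Ro20-1724 and stimulated with TSH at 1.5 ng/mL final. After 30 min at room temperature, cAMP was detected with cAMP-d2/anti-cAMP-cryptate (1 h) by fluorescence.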
# [10] = target: Progesterone receptor (Homo sapiens) (UniProt P06401); test: qHTS assay to identify small molecule agonists of the progesterone receptor (PR) signaling pathway (AID 1346784; calls by dose curve; note: nearly all actives have a fitted effect of over 30% in size)
# Progesterone receptor (Homo sapiens), sequence (P06401 whole entry, looked up): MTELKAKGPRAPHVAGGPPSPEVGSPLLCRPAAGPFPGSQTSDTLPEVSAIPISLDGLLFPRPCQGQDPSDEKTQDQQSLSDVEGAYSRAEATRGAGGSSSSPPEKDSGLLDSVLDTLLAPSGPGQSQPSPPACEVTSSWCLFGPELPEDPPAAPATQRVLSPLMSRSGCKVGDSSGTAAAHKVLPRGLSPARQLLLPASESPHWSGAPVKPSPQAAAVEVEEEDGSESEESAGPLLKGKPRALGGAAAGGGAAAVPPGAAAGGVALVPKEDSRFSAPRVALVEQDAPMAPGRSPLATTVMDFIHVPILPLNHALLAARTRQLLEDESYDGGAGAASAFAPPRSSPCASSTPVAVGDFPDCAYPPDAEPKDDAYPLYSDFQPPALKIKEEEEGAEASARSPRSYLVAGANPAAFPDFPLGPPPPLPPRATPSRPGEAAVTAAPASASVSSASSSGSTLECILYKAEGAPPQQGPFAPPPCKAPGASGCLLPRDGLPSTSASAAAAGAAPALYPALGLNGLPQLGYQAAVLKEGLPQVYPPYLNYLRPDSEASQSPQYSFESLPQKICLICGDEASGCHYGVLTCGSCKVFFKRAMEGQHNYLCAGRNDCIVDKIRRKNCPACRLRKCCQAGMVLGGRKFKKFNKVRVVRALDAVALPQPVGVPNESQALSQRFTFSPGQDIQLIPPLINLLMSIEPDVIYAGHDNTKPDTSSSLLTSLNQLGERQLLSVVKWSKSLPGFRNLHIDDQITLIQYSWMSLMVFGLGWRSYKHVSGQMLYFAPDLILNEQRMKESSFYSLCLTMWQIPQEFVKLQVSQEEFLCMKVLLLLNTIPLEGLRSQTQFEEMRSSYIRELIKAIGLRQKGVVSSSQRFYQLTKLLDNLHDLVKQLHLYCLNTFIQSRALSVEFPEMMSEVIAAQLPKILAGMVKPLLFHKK
# Summary of the method: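 Compounds were tested for PR agonism in HEK 293T cells bearing a beta-lactamase gene under UAS control. Treatment lasted 16 hr at 37C; signal came from fluorescence of a FRET substrate.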
# [11] = target: Progesterone receptor (Homo sapiens) (UniProt P06401); test: qHTS assay to identify small molecule antagonists of the progesterone receptor (PR) signaling pathway (AID 1346795; active = well fitted inhibition curve with a large enough effect in the signal ratio in the repeat runs, not every such curve was filed as active; the % refers to the signal ratio; note: potency is the fitted concentration of half-maximal effect)
# Summary of the method: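 In HEK293T cells bearing the PR-UAS-bla reporter, compound effects on promegestone-driven (1 nM) beta-lactamase expression are assessed after 16 hr using a fluorescent FRET substrate incubated 2 hr at room temperature.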
# [12] = qHTS assay to identify small molecule antagonists of the progesterone receptor (PR) signaling pathway - cell viability counter screen (AID 1346798); note: nearly all actives have a fitted effect of over 50% in size; note: potency is the fitted concentration of half-maximal effect
# Summary of the method: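 Following a 4 hr attachment, PR-UAS-bla HEK293T cells in charcoal-stripped FBS medium were exposed to compounds with R5020 for 16 hr; CellTiter-Glo was added and luminescence read after 30 min at room temperature.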
# [13] = qHTS assay to identify small molecule agonists of the progesterone receptor (PR) signaling pathway - cell viability counter screen (AID 1346799; calls by dose curve; note: nearly all actives have a fitted effect of over 45% in size; note: potency is the fitted concentration of half-maximal effect)
# Summary of the method: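 Here, 3,000 PR-UAS-bla HEK293T cells per well were treated with compounds for 16 hr after a 6 hr preincubation at 37C and 5% CO2; cell viability is the CellTiter-Glo luminescence signal.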
# [14] = qHTS assay to identify small molecule antagonists of the TGF-beta/Smad signaling pathway - cell viability counter screen (AID 1346824); note: nearly all actives have a fitted effect of over 50% in size
# Summary of the method: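 SBE-bla HEK 293T cells were plated overnight at 37 C, then given compounds in DMSO plus TGF-beta1 (added as 0.25 ng/mL solution) for 5 hr. After the bla read, CellTiter-Glo was added to the same wells and luminescence read after 30 min at room temperature.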
# [15] = qHTS assay to identify small molecule agonists of the TGF-beta/Smad signaling pathway - cell viability counter screen (AID 1346829); note: top concentration of the series differs between compounds; nearly all actives have a fitted effect of over 45% in size
# Summary of the method: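 Tox21 qHTS format: SBE-bla HEK 293T cells treated with DMSO-dissolved compounds for 5 hr; CellTiter-Glo luminescence after 30 min at room temperature.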
# [16] = qHTS assay to identify small molecule agonists of the TGF-beta/Smad signaling pathway (AID 1346859; active = well fitted activation curve with a large enough effect in the signal ratio in the repeat runs, not every such curve was filed as active; the % refers to the signal ratio; note: series mostly up to about 77 µM)
# Summary of the method: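 Each well held 4,000 SBE-bla HEK 293T cells incubated overnight before compound addition; 5 hr later the cleavable FRET substrate went on for 2 hr at room temperature, and fluorescence was read at two emissions.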
# [17] = target: Thyrotropin-releasing hormone receptor (Homo sapiens) (UniProt P34981); test: qHTS assay to identify small molecule antagonists of the thyrotropin-releasing hormone receptor (TRHR) signaling pathway (AID 1346877; active = well fitted inhibition curve with a large enough effect in the repeat runs, not every such curve was filed as active; note: series mostly up to about 51 µM)
# Thyrotropin-releasing hormone receptor (Homo sapiens), sequence (P34981 whole entry, looked up): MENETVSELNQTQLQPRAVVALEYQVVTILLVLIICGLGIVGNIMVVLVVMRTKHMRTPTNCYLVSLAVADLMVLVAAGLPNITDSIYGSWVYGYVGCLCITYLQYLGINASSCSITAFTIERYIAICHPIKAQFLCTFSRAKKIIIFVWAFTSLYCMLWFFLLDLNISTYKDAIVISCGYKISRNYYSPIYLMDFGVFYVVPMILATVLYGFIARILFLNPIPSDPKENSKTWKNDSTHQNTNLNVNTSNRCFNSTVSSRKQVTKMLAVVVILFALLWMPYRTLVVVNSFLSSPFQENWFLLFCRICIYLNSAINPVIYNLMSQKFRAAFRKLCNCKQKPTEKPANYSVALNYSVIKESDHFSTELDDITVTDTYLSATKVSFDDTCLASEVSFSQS
# Summary of the method: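 Antagonist mode: after a 5 min room-temperature compound exposure, cells were stimulated with 1 nM (final) TRH. Dye-loaded TRHR-HEK293 cells were used, and calcium-dependent fluorescence was followed for 3 min, with 15-point titrations run in triplicate.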
# [18] = target: Thyrotropin-releasing hormone receptor (Homo sapiens) (UniProt P34981); test: qHTS assay to identify small molecule agonists of the thyrotropin-releasing hormone receptor (TRHR) signaling pathway (AID 1346891; calls by dose curve; note: series mostly up to about 58 µM)
# Summary of the method: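 Screening of agonists relied on calcium signalling in HEK293 cells expressing human TRHR: dye loading 2 h at 37 °C preceded compound addition and a 3-min fluorescence time course.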
# [19] = target: Androgen receptor (Homo sapiens) (UniProt P10275); test: qHTS assay to identify small molecule agonists of the androgen receptor (AR) signaling pathway in the presence of an antagonist (AID 1259381; calls by dose curve; note: nearly all actives have a fitted effect of over 15% in size)
# Androgen receptor (Homo sapiens), sequence (P10275 whole entry, looked up): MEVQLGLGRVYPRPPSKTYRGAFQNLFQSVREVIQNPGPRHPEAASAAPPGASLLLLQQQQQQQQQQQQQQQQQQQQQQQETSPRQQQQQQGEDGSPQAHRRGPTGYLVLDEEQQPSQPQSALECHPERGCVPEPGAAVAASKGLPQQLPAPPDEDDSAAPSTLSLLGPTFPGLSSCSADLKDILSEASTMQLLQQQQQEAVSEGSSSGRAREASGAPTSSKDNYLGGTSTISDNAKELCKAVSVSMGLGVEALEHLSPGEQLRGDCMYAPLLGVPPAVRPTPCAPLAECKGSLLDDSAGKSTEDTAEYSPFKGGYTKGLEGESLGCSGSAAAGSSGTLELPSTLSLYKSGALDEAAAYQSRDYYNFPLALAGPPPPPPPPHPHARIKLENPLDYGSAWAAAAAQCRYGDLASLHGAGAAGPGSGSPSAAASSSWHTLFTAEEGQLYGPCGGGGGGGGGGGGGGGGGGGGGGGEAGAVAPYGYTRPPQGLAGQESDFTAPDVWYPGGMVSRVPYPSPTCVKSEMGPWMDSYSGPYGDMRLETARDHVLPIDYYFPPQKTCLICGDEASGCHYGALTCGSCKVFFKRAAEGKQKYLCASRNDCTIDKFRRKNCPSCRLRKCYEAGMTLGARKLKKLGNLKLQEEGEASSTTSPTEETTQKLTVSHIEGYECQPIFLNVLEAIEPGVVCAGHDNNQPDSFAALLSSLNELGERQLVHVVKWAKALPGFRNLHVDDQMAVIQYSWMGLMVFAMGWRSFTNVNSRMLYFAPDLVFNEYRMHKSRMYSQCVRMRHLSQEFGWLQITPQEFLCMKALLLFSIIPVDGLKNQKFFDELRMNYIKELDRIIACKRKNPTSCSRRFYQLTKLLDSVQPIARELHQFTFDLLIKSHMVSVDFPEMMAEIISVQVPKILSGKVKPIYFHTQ
# Summary of the method: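 Agonist-mode confirmation run against 3.0 uM final nilutamide: compounds titrated at 15 concentrations onto MDA-kb2 MMTV-luciferase reporter cells. Luminescence measured with ONE-Glo following 16 hr incubation, 37C, 0% CO2.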
# [20] = qHTS assay to identify small molecule agonists of the estrogen receptor alpha (ER-alpha) signaling pathway in the presence of an antagonist - cell viability counter screen (AID 1259386); note: series mostly up to about 92 µM; nearly all actives have a fitted effect of over 30% in size
# Summary of the method: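 Compounds tested at 15 concentrations for 22 h at 37C alongside 10.0nM (final) ICI-182,780 antagonist, in VM7Luc4E2 cells grown in phenol red-free, charcoal-stripped medium. Viability read by CellTiter-Fluor fluorescence after 1 h reagent incubation.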
Structure (SMILES),Potency [1],Potency [2],Potency [3],Potency [4],Potency [5],Potency [6],Potency [7],outcome [8],Potency [9],Potency [10],Potency [11],Potency [12],Potency [13],Potency [14],Potency [15],outcome [16],Potency [17],Potency [18],outcome [19],Potency [20]
O=C(/C=C/c1ccccc1)OCc1ccccc1,inactive,inactive,inactive,inactive,inactive,inactive,inactive,inactive,inactive,inactive,inactive,inactive,inactive,inactive,inactive,inactive,inactive,inactive,,
Cc1cccc([N+](=O)[O-])c1C,inactive,inactive,inactive,inactive,inactive,,inactive,,,inactive,inactive,inactive,inactive,inactive,inactive,inactive,inactive,inactive,inactive,inactive
COc1c(Cl)c(Cl)c(Cl)c(Cl)c1Cl,inactive,inactive,inactive,inactive,inactive,inactive,,inactive,inactive,inactive,inactive,inactive,inactive,inactive,inactive,inactive,inactive,inactive,,inactive
CCCCOCCOCCO,inactive,inactive,inactive,inactive,inactive,inactive,inactive,inactive,inactive,inactive,inactive,inactive,inactive,inactive,inactive,inactive,,,,
O=C(c1ccccc1)c1ccccc1O,inactive,inactive,inactive,inactive,inactive,inactive,,inactive,inactive,inactive,inactive,inactive,inactive,inactive,inactive,inactive,inactive,inactive,inactive,
Cc1cccc(C(=O)O)c1,381 nM (active) and inactive,inactive,inactive,inactive,inactive,inactive,inactive,inactive,inactive,inactive,inactive,inactive,,inactive,inactive,inactive,,,inactive,
CCCCOCCOCCOCCO,inactive,inactive,inactive,inactive,inactive,inactive,inactive,inactive,inactive,inactive,inactive,inactive,,inactive,inactive,inactive,inactive,inactive,,inactive
CN(C)c1nc(N(C)C)nc(N(C)C)n1,inactive,inactive,inactive,inactive,inactive,inactive,,inactive,inactive,,,inactive,,inactive,inactive,inactive,inactive,inactive,,inactive
CN(C)CCC=C1c2ccccc2CCc2ccccc21,2.73 µM (active) and 9.69 µM (active) and 7.5 µM (active),inactive,68.6 µM (active),inactive,30.6 µM (active) and 26.6 µM (active),15.4 µM (active) and 13.7 µM (active) and 26.6 µM (active),inactive,inactive,68.6 µM (active) and 26.6 µM (active),inactive,54.5 µM (active),61.1 µM (active) and 30.6 µM (active) and 16.8 µM (active),54.5 µM (active) and 15.4 µM (active) and 16.8 µM (active),inactive,inactive,inactive,inactive,inactive,,inactive
c1ccc2c(c1)c1cccc3ccc4cccc2c4c31,inactive,60.7 µM (active) and inactive,inactive,inactive,inactive,inactive,inactive,inactive,inactive,inactive,inactive,inactive,inactive,inactive,inactive,inactive,inactive,inactive,inactive,inactive
Cc1[nH]c(=O)c(C#N)cc1-c1ccncc1,inactive,inactive,inactive,inactive,inactive,inactive,inactive,inactive,inactive,,,inactive,,inactive,inactive,inactive,inactive,inactive,,
c1ccc2cc(Nc3ccc(Nc4ccc5ccccc5c4)cc3)ccc2c1,inactive,inactive,inactive,inactive,inactive,inactive,,,,inactive,inactive,inactive,inactive,inactive,inactive,inactive,inactive,inactive,inactive,inactive
COC(=O)c1ccccc1,inactive,inactive,inactive,inactive,inactive,inactive,,inactive,inactive,inactive,inactive,inactive,,inactive,inactive,inactive,inactive,inactive,,inactive
CC(=O)C1(C)CC2=C(CCCC2(C)C)CC1C (stereo not given),inactive,inactive,inactive,inactive,inactive,inactive,,inactive,43.3 µM (active),,,inactive,,inactive,inactive,inactive,inactive,inactive,inactive,inactive
